From PubChem BioAssay (NCI)
This is part of a sample that, as a whole, favours compounds with a hit. Of some 83,000 tested, about 20% had one in any assay.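 Negative percent growth values reflect cell death: -40 means 40% of the cells present at the start died, and -100 means all died.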 Activity calls are given as the source filed them. Rule for the calls: active = growth percent below 10; inactive = the rest.

How the values were obtained:
Test in all cases: NCI-60 one-dose screen, 48 h (100 = growth as untreated, 0 = no growth, -100 = all killed)
Settings in all cases: 10 µM unless noted
[1] = system: HCT-15 colon
[2] = system: HT29 colon
[3] = system: SNB-75 CNS
[4] = system: SNB-19 CNS
[5] = system: U251 CNS
[6] = system: SK-MEL-5 melanoma
[7] = system: UACC-62 melanoma
[8] = system: LOX IMVI melanoma
[9] = system: SK-MEL-28 melanoma
[10] = system: SK-MEL-2 melanoma
[11] = system: SN12C renal
[12] = system: UO-31 renal
[13] = system: TK-10 renal
[14] = system: ACHN renal
[15] = system: CCRF-CEM leukemia
[16] = system: MOLT-4 leukemia
[17] = system: EKVX NSCLC
[18] = system: CAKI-1 renal
[19] = system: A498 renal
[20] = system: PC-3 prostate

Measured: growth

COc1cc(/C=C/C(=O)c2cccnc2Nc2ccc(F)cc2)cc(OC)c1OC
inactive: [1] 22.2% | [2] 12.5% | [3] 22.4% | [4] 61.6% | [5] 24.1% | [6] 53.7% | [7] 49.9% | [9] 72.1% | [10] 27.5% | [11] 16.2% | [12] 75.6% | [13] 77.8% | [14] 45.7%
active: [8] 8.97% | [15] -10.6% | [16] 5.4%

O=C(COc1cccc(/C=C2\COc3ccccc3C2=O)c1)Nc1nccs1
active: [1] -17.9% | [2] -28.7% | [8] -96.8% | [9] -68.3% | [15] -58.5% | [16] -48.4%
inactive: [3] 77.3% | [4] 73.5% | [5] 22.6% | [6] 52.3% | [7] 78.2% | [10] 65% | [17] 72.2% | [12] 67.3% | [13] 64.2% | [14] 88.2% | [18] 83.5% | [19] 102%

CN(CCCCCl)P(=O)(OCc1ccc([N+](=O)[O-])o1)C(F)(F)c1ccc(CC(=O)NC[C@@H](O)/C=C\[C@@H](O)[C@H](CO)Cc2ccccc2)cc1 (some centres undefined)
inactive: [1] 96.2% | [2] 77% | [3] 95.4% | [4] 102% | [5] 93.7% | [6] 97.1% | [7] 74.4% | [8] 60.4% | [9] 97.8% | [10] 66.5% | [17] 99.3% | [12] 88.9% | [13] 113% | [14] 94% | [18] 104% | [19] 83.8% | [15] 70.7% | [16] 93.5%

Cc1cn2c(/C=C3/C(=O)Nc4c3ccc3ccccc43)c(C(F)(F)F)nc2s1
inactive: [1] 27% | [4] 36.3% | [5] 17.5% | [6] 24.7% | [7] 31.6% | [8] 33.6% | [9] 58.4% | [10] 20% | [11] 38.2% | [13] 36.3% | [14] 48.5% | [15] 16.4% | [16] 35.1%
active: [2] 0.295% | [3] -6.4% | [19] 0.919%

CN(C)CCCNc1c2ccccc2nc2ccccc12
inactive: [1] 94.1% | [2] 82.8% | [3] 66.9% | [4] 90.5% | [5] 77.1% | [6] 93.2% | [7] 105% | [8] 96.3% | [9] 103% | [10] 99.9% | [11] 95.8% | [13] 81.6% | [14] 100% | [18] 106% | [19] 102% | [15] 86.9% | [16] 83.3%

CC(=O)Oc1ccc(Cl)cc1CN(C(C)=O)C1CCCCC1
inactive: [1] 101% | [2] 107% | [3] 93.7% | [4] 95.7% | [5] 95.9% | [6] 101% | [7] 86.8% | [8] 114% | [9] 106% | [10] 112% | [11] 97.3% | [12] 90.5% | [13] 110% | [14] 102% | [15] 87.9% | [16] 85.9%

CCCCn1cnc2c(Sc3c([N+](=O)[O-])ncn3C)nc(N)nc21
inactive: [1] 91.6% | [2] 99.7% | [3] 84.3% | [4] 96.3% | [5] 101% | [6] 103% | [7] 88.9% | [8] 107% | [9] 98.8% | [10] 112% | [11] 97.6% | [12] 69.1% | [13] 102% | [14] 99.8% | [15] 86.9% | [16] 49.5%

CCOc1cc2c(cc1OCC)C(c1cc(OC)c(O)cc1Cl)NCC2 (centres undefined)
inactive: [1] 86.9% | [2] 56.9% | [3] 82.2% | [4] 103% | [5] 84.1% | [6] 88.6% | [7] 99.8% | [8] 89.6% | [9] 99.9% | [10] 113% | [11] 96.7% | [12] 70.1% | [13] 88.2% | [14] 94.6% | [18] 115% | [19] 93.7% | [15] 108% | [16] 112%

O=C(CCCCC(=O)N/N=C\c1ccccc1O)N/N=C\c1ccccc1O
inactive: [1] 21% | [2] 69.1% | [3] 69.6% | [4] 38.9% | [5] 26.4% | [7] 13.5% | [8] 26.2% | [9] 48.3% | [10] 75.6% | [11] 47.4% | [12] 19.3% | [13] 40.5% | [14] 13.2% | [18] 14.7% | [15] 18.1% | [16] 14.6%
active: [6] -14.9%

CCOC(=O)n1cc(-c2nonc2-c2cn(C)c3ncccc23)c2cc(F)ccc21
inactive: [1] 68.8% | [2] 83.2% | [3] 64.3% | [4] 91.6% | [5] 77.2% | [6] 81.5% | [7] 62.2% | [8] 83.8% | [9] 102% | [10] 92.8% | [11] 79.8% | [12] 57.5% | [13] 80.8% | [14] 74.9% | [18] 54.8% | [19] 94.8% | [15] 85% | [16] 66.7%

COCCNc1ccc2c3c(cccc13)C(=O)N(CCN(C)C)C2=O
inactive: [1] 20% | [2] 10.4% | [3] 47.7% | [4] 22.4% | [5] 28.1% | [9] 37.5% | [17] 22.5% | [11] 24.7% | [12] 10.6% | [13] 20.5% | [19] 26.5%
active: [6] -33.5% | [7] 3.48% | [10] -12.6% | [18] -21.4% | [15] 8.36% | [16] -6.43%

C=CC(COC(c1ccccc1)(c1ccccc1)c1ccccc1)N(CC)CC (centres undefined)
active: [16] 8.88%
inactive: [1] 16.7% | [2] 14.6% | [3] 73% | [4] 82.1% | [5] 52.5% | [7] 44.8% | [8] 49.5% | [9] 59.4% | [10] 85.8% | [17] 76.1% | [11] 58.3% | [12] 59.4% | [13] 79.8% | [14] 81.7% | [18] 67.1% | [19] 73.8% | [15] 59.3%

N#Cc1nnn(-c2ccc(S(N)(=O)=O)cc2)c1NCC(=O)c1ccccc1
inactive: [1] 98.3% | [2] 95.5% | [3] 80% | [4] 92.2% | [5] 93.6% | [7] 96% | [8] 94.1% | [9] 111% | [10] 97.8% | [17] 90.9% | [12] 78.9% | [13] 107% | [19] 101% | [15] 83.6% | [16] 89.9%

CSc1ccc(-c2n[nH]nc2-c2cc3ccccc3s2)cc1
inactive: [1] 28.7% | [2] 37.8% | [3] 44.5% | [4] 55.7% | [5] 32.6% | [7] 47.5% | [8] 34.9% | [9] 59.5% | [10] 33% | [12] 52.3% | [13] 84.2% | [14] 64.7% | [18] 49.1% | [19] 46.8% | [15] 52.6% | [16] 10.1%

COc1cc(/C=C/C(=O)c2ccc(O)c(CN3CCN(c4cc5c(cc4F)c(=O)c(C(=O)O)cn5C4CC4)CC3)c2)cc(OC)c1OC
inactive: [1] 19.3% | [2] 10.3% | [3] 57.7% | [4] 75.7% | [20] 47.1% | [6] 64% | [7] 59.9% | [8] 20.7% | [9] 59.3% | [10] 66.2% | [17] 49.4% | [11] 38.2% | [12] 47.4% | [13] 107% | [14] 46.1% | [18] 54.7% | [19] 93% | [16] 33.3%
active: [15] 9.83%

O=c1oc2c(C(F)(F)F)cccc2cc1-c1csc(Nc2ccc(OCCF)cc2)n1
inactive: [1] 17.3% | [3] 19.3% | [4] 27.7% | [8] 19.7% | [10] 18% | [17] 38% | [12] 40.3% | [13] 59.7% | [14] 23.2% | [18] 12.2% | [16] 15.8%
active: [2] -11.5% | [5] 5.11% | [19] -9.67% | [15] 5.28%

CC1(C)CC[C@]2(C(=O)Nc3ccccn3)CC[C@]3(C)C(=CC[C@@H]4[C@@]5(C)C/C(=C/c6cccnc6)C(=O)C(C)(C)[C@@H]5CC[C@]43C)[C@H]2C1
active: [6] -14.8%
inactive: [1] 18.9% | [2] 25.1% | [3] 45.2% | [4] 63.8% | [20] 19.9% | [7] 34.1% | [8] 14.9% | [9] 48.2% | [10] 63.9% | [17] 42.5% | [11] 32.6% | [12] 37.4% | [13] 68.9% | [14] 26.5% | [18] 36.3% | [19] 39.9% | [15] 20.9% | [16] 13.2%

Cc1ccc2c(C(C[N+](=O)[O-])c3ccccc3)c(-c3ccccc3)[nH]c2c1 (centres undefined)
active: [2] 0.357% [9.5 µM] | [3] -6.93% [9.5 µM] | [10] 1.05% [9.5 µM] | [19] -1.59% [9.5 µM]
inactive: [1] 18.8% [9.5 µM] | [4] 37.4% [9.5 µM] | [5] 25% [9.5 µM] | [6] 32.8% [9.5 µM] | [7] 38% [9.5 µM] | [9] 49.3% [9.5 µM] | [17] 42.3% [9.5 µM] | [11] 42.2% [9.5 µM] | [12] 35% [9.5 µM] | [13] 43.7% [9.5 µM] | [18] 21.5% [9.5 µM] | [15] 19.5% [9.5 µM] | [16] 21.2% [9.5 µM]

CCOc1ccc(-n2nc(C(=O)Nc3cc(OC)c(OC)c(OC)c3)nc2-c2cc(OC)c(OC)c(OC)c2)cc1
inactive: [1] 82.1% | [2] 84.6% | [3] 65.6% | [4] 82.1% | [5] 85.1% | [8] 89% | [10] 85.6% | [17] 96.1% | [12] 52.6% | [13] 104% | [14] 85.7% | [18] 77.4% | [19] 67.3% | [15] 66.5% | [16] 67.5%

NC(=NCCCOc1ccc(Cl)cc1)Nc1ccc(C(F)(F)F)cc1
active: [2] 3.11% | [8] 9.81% | [14] 9.43% | [15] 3.2% | [16] 4.99%
inactive: [1] 54% | [3] 35.4% | [4] 26.4% | [5] 33% | [10] 41.3% | [17] 50.5% | [12] 37.1% | [13] 76.1% | [18] 60.5% | [19] 35%

CC(C)CSc1nc(N)nc2c1ncn2C1OC(CO)C(O)C1O (centres undefined)
inactive: [1] 92.7% | [2] 103% | [3] 101% | [4] 104% | [5] 101% | [6] 96.5% | [7] 92.8% | [9] 112% | [10] 111% | [17] 93.2% | [11] 94% | [12] 95.2% | [13] 107% | [14] 94.6% | [18] 82.8% | [15] 102% | [16] 110%

CN1CCN(Cc2ccc(NC(=O)c3cncc(C#Cc4cncn5ccnc45)c3)cc2C(F)(F)F)CC1
inactive: [1] 46.1% | [2] 19.2% | [3] 123% | [4] 92.4% | [5] 76.9% | [7] 18.7% | [9] 30.3% | [10] 24.2% | [17] 86.6% | [11] 31.3% | [13] 94.2% | [14] 37.8% | [18] 89.2% | [15] 36% | [16] 82.9%

CC(C)(C)N1CCC1CN (centres undefined)
inactive: [1] 126% | [2] 111% | [3] 87.4% | [4] 101% | [5] 117% | [6] 136% | [7] 112% | [9] 105% | [10] 72.1% | [17] 90.1% | [11] 111% | [12] 91.1% | [13] 106% | [14] 114% | [19] 88.5% | [16] 128%
